What was measured:
Assay in all cases: DAPPL (digital affinity profiling via proximity ligation, sequencing); 10 mM Tris-HCl pH 7.5, 50 mM NaCl, 1 mM DTT, 4% glycerol, room temperature, 30 min; GST-TFs on glutathione beads, 16-mer random dsDNA library, 0.1% formaldehyde crosslink after washing; high values mean tight binding
FEV = biological target: T1, FEV (Homo sapiens, UniProt Q99581 1-238); conditions: protein: recombinant; tags: N-terminal GST; dsDNA, one strand shown
T1 sequence: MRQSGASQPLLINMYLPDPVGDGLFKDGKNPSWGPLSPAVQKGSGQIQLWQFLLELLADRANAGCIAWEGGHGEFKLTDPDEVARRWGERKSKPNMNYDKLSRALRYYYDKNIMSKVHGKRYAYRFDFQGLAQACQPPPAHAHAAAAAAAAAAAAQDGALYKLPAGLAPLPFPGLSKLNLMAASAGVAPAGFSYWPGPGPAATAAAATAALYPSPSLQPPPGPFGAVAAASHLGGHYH
Procedure, shortened: (§1)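 Pools of DNA-barcoded human transcription factors, expressed in yeast as GST fusions on glutathione beads and combined with a tag-only sample, were incubated with 200 nmole of a 16-mer random double-stranded DNA library. Incubation took 30 min at room temperature in Tris/NaCl/DTT/glycerol buffer and was followed by washing, 0.1% formaldehyde crosslinking, proximity ligation (BsaI/T4 ligase, 1 h, 37 °C), PCR amplification and sequencing on an Illumina NextSeq500. Binding signal is the ratio of a hexamer's read frequency for a factor to its frequency for the tag-only sample.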

ETV5 = ETV5 (Homo sapiens, UniProt P41161 1-510); conditions: protein: recombinant; tags: N-terminal GST; dsDNA, one strand shown
Procedure, shortened: as §1

HSF1 = HSF1 (Homo sapiens, UniProt Q00613 1-529); conditions: protein: recombinant; tags: N-terminal GST; chain copies: 3; dsDNA, one strand shown
Procedure, shortened: as §1

SPIC = biological target: T2, SPIC (Homo sapiens, UniProt Q8N5J4 1-248); conditions: protein: recombinant; tags: N-terminal GST; dsDNA, one strand shown
T2 sequence: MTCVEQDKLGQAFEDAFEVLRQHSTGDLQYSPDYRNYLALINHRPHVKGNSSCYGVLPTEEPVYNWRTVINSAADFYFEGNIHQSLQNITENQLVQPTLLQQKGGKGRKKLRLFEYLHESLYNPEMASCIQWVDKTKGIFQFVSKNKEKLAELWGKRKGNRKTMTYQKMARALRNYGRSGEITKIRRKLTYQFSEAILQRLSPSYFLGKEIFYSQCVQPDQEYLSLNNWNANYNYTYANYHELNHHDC
Procedure, shortened: as §1

ELF4 = ELF4 (Homo sapiens, UniProt Q99607 1-663); conditions: protein: recombinant; tags: N-terminal GST; dsDNA, one strand shown
Procedure, shortened: as §1

ELK4 = biological target: T3, ELK4 (Homo sapiens, UniProt P28324-2 1-405); conditions: protein: recombinant; tags: N-terminal GST; dsDNA, one strand shown
T3 sequence: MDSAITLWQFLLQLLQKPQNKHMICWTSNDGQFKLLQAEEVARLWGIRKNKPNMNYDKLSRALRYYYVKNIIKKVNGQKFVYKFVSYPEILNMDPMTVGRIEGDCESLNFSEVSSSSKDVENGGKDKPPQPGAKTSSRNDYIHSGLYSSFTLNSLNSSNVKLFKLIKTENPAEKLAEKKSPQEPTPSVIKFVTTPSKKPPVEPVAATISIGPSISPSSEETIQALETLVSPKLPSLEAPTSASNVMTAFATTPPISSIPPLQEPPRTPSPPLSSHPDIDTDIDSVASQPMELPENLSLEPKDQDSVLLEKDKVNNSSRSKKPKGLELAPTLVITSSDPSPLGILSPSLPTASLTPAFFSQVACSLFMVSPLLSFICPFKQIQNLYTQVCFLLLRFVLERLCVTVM
Procedure, shortened: as §1

ETV2 = biological target: T4, ETV2 (Homo sapiens, UniProt O00321 1-342); conditions: protein: recombinant; tags: N-terminal GST; dsDNA, one strand shown
T4 sequence: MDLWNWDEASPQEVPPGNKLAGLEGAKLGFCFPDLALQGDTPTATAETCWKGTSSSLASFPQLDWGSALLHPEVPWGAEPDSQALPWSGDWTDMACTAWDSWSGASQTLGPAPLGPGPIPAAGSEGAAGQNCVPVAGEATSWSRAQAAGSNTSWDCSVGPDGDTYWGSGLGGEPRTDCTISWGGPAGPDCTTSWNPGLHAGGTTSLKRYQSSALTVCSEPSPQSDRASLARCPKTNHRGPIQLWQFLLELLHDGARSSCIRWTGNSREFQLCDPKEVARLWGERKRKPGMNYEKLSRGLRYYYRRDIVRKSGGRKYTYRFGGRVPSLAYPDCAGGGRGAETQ
Procedure, shortened: as §1

ELF3 = biological target: T5, ELF3 (Homo sapiens, UniProt P78545 1-371); conditions: protein: recombinant; tags: N-terminal GST; dsDNA, one strand shown
T5 sequence: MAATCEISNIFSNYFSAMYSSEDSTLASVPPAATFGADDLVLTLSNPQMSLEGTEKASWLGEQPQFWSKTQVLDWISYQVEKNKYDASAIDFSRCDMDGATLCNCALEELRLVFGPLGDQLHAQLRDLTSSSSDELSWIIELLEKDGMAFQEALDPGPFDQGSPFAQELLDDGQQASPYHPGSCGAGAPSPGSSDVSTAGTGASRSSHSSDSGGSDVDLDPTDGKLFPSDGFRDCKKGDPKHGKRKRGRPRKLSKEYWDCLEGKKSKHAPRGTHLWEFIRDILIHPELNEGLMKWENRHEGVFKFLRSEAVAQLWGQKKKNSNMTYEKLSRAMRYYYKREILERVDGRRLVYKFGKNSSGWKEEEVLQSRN
Procedure, shortened: as §1

CRX = CRX (Homo sapiens, UniProt O43186 1-299); conditions: protein: recombinant; tags: N-terminal GST; dsDNA, one strand shown
Procedure, shortened: as §1

Sequence of ETV5 (P41161 whole entry): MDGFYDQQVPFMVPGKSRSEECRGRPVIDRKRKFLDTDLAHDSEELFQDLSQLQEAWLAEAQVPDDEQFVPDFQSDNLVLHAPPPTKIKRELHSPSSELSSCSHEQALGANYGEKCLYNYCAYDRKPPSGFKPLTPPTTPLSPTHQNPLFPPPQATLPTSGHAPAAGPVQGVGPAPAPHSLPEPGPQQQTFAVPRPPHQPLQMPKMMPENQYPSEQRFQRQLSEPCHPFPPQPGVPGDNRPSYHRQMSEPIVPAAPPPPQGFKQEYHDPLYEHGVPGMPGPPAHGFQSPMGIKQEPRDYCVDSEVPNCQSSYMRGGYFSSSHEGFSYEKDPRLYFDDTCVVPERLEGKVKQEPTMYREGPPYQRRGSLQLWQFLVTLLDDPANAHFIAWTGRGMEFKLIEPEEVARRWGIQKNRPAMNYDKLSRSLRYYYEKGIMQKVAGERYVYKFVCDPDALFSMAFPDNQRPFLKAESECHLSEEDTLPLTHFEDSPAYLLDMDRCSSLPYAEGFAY
Sequence of ELF4 (Q99607 whole entry): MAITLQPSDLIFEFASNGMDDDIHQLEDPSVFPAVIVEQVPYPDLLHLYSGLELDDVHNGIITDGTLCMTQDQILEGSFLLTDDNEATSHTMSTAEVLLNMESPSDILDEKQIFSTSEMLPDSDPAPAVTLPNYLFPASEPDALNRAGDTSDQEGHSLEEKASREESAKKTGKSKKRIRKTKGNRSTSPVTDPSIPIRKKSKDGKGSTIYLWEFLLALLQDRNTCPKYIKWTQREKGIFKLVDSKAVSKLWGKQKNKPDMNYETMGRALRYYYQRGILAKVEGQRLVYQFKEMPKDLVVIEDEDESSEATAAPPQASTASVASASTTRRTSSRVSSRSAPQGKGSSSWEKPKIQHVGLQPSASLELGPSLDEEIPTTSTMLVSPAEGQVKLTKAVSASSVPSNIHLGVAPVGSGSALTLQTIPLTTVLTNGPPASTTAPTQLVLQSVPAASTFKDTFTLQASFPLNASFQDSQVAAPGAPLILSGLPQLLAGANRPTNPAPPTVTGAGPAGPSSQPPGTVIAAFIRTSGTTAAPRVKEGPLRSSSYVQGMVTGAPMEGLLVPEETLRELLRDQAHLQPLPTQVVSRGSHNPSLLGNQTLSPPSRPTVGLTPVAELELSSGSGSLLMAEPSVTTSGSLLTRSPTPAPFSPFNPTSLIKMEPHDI
Sequence of HSF1 (Q00613 whole entry): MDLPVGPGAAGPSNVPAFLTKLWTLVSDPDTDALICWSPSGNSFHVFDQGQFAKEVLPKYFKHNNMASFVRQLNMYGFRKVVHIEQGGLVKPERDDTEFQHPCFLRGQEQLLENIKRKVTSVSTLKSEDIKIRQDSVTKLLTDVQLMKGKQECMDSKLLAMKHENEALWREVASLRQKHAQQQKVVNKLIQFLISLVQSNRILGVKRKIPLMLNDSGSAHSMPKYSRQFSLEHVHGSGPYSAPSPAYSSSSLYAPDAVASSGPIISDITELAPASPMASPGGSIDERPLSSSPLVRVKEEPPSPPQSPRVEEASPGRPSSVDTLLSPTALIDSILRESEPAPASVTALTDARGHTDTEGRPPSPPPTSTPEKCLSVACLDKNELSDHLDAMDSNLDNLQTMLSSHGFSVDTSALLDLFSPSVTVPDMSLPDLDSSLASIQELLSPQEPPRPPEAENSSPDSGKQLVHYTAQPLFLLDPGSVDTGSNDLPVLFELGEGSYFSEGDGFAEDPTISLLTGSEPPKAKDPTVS
Sequence of CRX (O43186 whole entry): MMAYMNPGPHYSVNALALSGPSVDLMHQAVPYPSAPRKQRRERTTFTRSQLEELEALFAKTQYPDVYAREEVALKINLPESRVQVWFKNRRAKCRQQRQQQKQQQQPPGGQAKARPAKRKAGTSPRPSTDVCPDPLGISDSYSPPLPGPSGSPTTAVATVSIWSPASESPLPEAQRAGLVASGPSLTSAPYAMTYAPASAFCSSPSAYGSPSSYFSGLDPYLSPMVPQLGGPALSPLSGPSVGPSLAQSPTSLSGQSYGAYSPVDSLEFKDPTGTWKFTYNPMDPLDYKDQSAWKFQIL

AAATAC
binding signal (FEV): 1.41 fold enrichment (6-mer frequency, TF over GST control)
binding signal (ETV5): 1.43 fold enrichment (6-mer frequency, TF over GST control)
binding signal (HSF1): 1.36 fold enrichment (6-mer frequency, TF over GST control)
binding signal (SPIC): 1.3 fold enrichment (6-mer frequency, TF over GST control)
binding signal (ELF4): 1.36 fold enrichment (6-mer frequency, TF over GST control)
binding signal (ELK4): 1.18 fold enrichment (6-mer frequency, TF over GST control)
binding signal (ETV2): 1.51 fold enrichment (6-mer frequency, TF over GST control)
binding signal (ELF3): 1.37 fold enrichment (6-mer frequency, TF over GST control)
binding signal (CRX): 1.46 fold enrichment (6-mer frequency, TF over GST control)

From article PMC7862700, “An all-to-all approach to the identification of sequence-specific readers for epigenetic DNA modifications on cytosine”
